Experimental data: PubChem BioAssay AID588835 (The Scripps Research Institute Molecular Screening Center, 2011)
Calls of active or inactive are those of the source. No rule for the calls is given here.

Biological target: Prolyl endopeptidase (Mus musculus) (UniProt Q9QUR6)
Assay: in situ PREP and ABHD6 off-target inhibition, dose response, selectivity assay for PME-1 inhibitor project, cell-based, fluorescence, gel-based ABPP (AID 588835)
Details: in situ gel-based competitive ABPP; series mostly up to 10 µM

Chain of Prolyl endopeptidase (Mus musculus) (Q9QUR6 whole entry, looked up): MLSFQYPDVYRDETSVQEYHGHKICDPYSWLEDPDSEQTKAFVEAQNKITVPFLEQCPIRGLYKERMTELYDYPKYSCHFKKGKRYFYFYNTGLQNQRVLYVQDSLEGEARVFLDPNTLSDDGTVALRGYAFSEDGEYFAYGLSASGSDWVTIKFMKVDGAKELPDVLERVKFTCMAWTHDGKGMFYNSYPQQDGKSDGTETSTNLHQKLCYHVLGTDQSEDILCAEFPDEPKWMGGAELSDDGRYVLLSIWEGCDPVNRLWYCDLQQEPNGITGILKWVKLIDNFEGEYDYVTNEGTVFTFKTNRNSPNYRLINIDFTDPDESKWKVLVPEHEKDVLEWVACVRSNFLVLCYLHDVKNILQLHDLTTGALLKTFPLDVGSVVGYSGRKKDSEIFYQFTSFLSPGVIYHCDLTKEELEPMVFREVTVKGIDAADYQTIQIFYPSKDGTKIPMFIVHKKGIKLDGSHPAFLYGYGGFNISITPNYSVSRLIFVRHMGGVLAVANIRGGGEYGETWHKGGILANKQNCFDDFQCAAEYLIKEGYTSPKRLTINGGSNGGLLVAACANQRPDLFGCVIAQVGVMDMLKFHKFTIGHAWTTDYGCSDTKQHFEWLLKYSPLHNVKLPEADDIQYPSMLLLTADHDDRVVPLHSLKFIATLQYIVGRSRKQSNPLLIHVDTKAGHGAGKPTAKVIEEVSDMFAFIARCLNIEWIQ

**Q.** For CC[C@@]1(c2ccc(C)cc2)C(=O)N(C(=O)OC(C)C)N1C(=O)OC(C)C, which outcome is on record?
**A.** The outcome was “inactive”.
